Measurements as given in PubChem BioAssay AID1851 (National Center for Advancing Translational Sciences (NCATS), 2009).
About 4,000 (25%) of roughly 16,000 compounds were called active. About 26% were inconclusive and are not listed. Only a sample is shown. Values without a mark were called inactive. The call rests on the fitted dose curve; in most records, active means well fitted curve in the direction sought with a large enough effect; inconclusive means small, poorly fitted or top-dose-only effect, or effect the other way; inactive means no such curve, though single readings can be large or run the other way.

target: Cytochrome P450 2C9 (Homo sapiens) (UniProt P11712); test: Cytochrome panel assay with activity outcomes; details: recombinant CYP, pro-luciferin dealkylation, luminescence, p450-cyp2c9; series mostly up to 57.1 µM; activity, negative = inhibition: at the top concentration
Sequence (P11712 whole entry, looked up): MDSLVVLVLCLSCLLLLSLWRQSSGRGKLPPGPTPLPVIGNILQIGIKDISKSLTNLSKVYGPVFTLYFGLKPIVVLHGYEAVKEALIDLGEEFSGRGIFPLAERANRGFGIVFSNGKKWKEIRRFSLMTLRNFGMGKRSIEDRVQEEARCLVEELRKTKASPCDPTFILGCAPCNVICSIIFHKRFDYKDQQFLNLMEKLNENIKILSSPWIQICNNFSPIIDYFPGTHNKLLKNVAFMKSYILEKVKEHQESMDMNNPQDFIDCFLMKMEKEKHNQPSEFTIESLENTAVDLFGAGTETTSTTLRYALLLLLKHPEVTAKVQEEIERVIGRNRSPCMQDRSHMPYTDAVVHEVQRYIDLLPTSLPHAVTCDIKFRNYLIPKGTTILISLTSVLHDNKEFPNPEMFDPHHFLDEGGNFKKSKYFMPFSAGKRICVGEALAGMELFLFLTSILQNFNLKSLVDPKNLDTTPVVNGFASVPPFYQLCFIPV
On the % scale 0 is the no-effect control and ±100 the full control effect.

Row | Compound | activity, negative = inhibition | AC50
1 | CCOC(=O)n1c(=O)n(Cc2c(Cl)cccc2Cl)c2ccccc21 |  | 3.98 µM (active)
2 | O=C1C2=C(NC(=S)NC2c2ccc(Cl)cc2)NC(c2ccc(Cl)cc2)N1c1ccc(Cl)cc1 (stereo not drawn) |  | 11.2 µM (active)
3 | CC1=C(C(=O)O)N2C(=O)[C@@H](NC(=O)[C@@H](N)C3=CCC=CC3)[C@@H]2SC1 | 11.2% | 
4 | CC(C)(C)N1C(=O)[C@H]2[C@H]3[C@H](O)[C@H](O)C/C(=N/NC(=O)OCc4ccccc4)[C@H]3CC[C@@H]2C1=O | 16% [at 11.4 µM] | 
5 | CCCC(=O)Nc1nnc(SCC(=O)NCc2cccs2)s1 | -19.5% | 
6 | O=c1n(-c2ccccc2)c(=O)n2n1CC[C@H]1/C(=N\OCc3ccccc3)[C@H]3O[C@@H]3[C@@H](O)[C@@H]12 | 25.1% [at 11.4 µM] | 
7 | NC(=O)c1ccc(C2SCC(=O)N2Cc2ccccc2)cc1 (stereo not drawn) |  | 12.6 µM (active)
8 | N#Cc1ccc(CN2CC3(CCN(C(=O)c4cc(C(F)(F)F)cc(C(F)(F)F)c4)CC3)C2)cc1 | -15.8% | 
9 | Cc1ccc(C(=O)N/N=C\c2ccc[nH]2)cc1[N+](=O)[O-] | -14.6% | 
10 | c1cc(CSSCc2ccncc2)ccn1 |  | 1.58 µM (active)
11 | N#Cc1c2n(c3c(=S)nc[nH]c13)CCCCC2 |  | 17.8 µM (active)
12 | COc1ccc(CN[C@H](C)C(=O)O)cc1 | 12.3% [at 11.4 µM] | 
13 | O=C(Nc1ccc(Cl)cc1)OCCn1nnnc1C(c1ccccc1Cl)N1CCOCC1 (stereo not drawn) |  | 4.47 µM (active)
14 | CCNc1ncc2nc(-c3ccc(OC)cc3)c(=O)n(-c3ccc(OC)cc3)c2n1 | 9.11% | 
15 | c1cncc(CNc2nc(-c3ccoc3)nc3ccccc23)c1 | 0.547% [at 2.29 µM] | 
16 | CC(=O)N1CCC2(CCN(Cc3ccccc3)CC2)CC1 | -0.802% | 
17 | Cn1c(COc2nnc(-c3ccc(Cl)cc3)c3ccccc23)nc2ccccc21 |  | 3.98 µM (active)

Row | Compound | activity, negative = inhibition | AC50
18 | O=C(Cc1ccc(Cl)cc1)Nc1cccc(-c2nnc(-c3ccco3)o2)c1 |  | 0.178 µM (active)
19 | Cc1cc(C)cc(N(C(=O)Cc2cccs2)C(C(=O)NC2CCCCC2)c2ccccn2)c1 (stereo not drawn) |  | 17.8 µM (active)
20 | COCCn1c(=O)c(-c2ccc(OC)cc2)nc2cnc(Oc3cccc(Cl)c3)nc21 |  | 0.631 µM (active)
21 | S=C(Nc1ccccc1)N1CCCCC1 | -28.5% | 
22 | COc1ccccc1CNc1ccnc(-c2ccccc2OC)n1 | -5.44% [at 2.29 µM] | 
23 | OCCN1CCN(CCOc2cccc(Cl)c2)CC1 | -19.2% | 
24 | C/C(=N\NC(=O)c1ccc(Cl)cc1)c1cccc(NC(=O)C(C)C)c1 |  | inactive
25 | O=C(O)c1cc2c(o1)CCC/C2=N\O | -26.6% | 
26 | C=CCCCCCCCCC(=O)Nc1c[nH]c(=O)[nH]c1=O | -17.1% | 
27 | COC(=O)C1=C(C)NC(=O)NC1c1ccsc1 (stereo not drawn) | -29.4% | 
28 | CN1CCC[C@@H](CC2c3ccccc3Sc3ccccc32)C1 |  | inactive
29 | Cc1ccccc1OCC(=O)N/N=C1\CCOc2c(C)cccc21 | -0.88% | 
30 | Cc1cccc(C)c1OC[C@@H](N)C(C)C | -6.12% | 
31 | CSc1nnc(-c2sccc2OCc2ccccc2)n1C |  | 17.8 µM (active)
32 | CCN(CC)CCNC(=O)Cn1nc(-c2ccc(C)cc2)ccc1=O | -0.479% | 
33 | Cc1cc(-c2cccc([N+](=O)[O-])c2)nc2ccc3ccccc3c12 | -22.9% | 
